Measurements: the supplement of paper PMC9177965

test system: HT29 sg-Ctrl (RNF43 wildtype); test: cell viability activity relative to DMSO (negative = inhibition); higher = more viable cells (less growth inhibition); settings: 5 µM; 96 h
Procedure: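 Broad Repurposing Library primary screen at a single dose of 5 uM. HT29 sg-Ctrl and HT29 RNF43 G659fs CRISPR-edited isogenic cells were seeded at 2500 cells/well in 384-well plates in duplicate and treated for 96 h. Viability was read by CellTiter-Glo and reported as % activity relative to DMSO, with MG132 as the positive control (negative = growth inhibition).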

SMILES | cell viability activity
CCCC[C@H](NC(C)=O)C(=O)N[C@H]1CC(=O)NCCCC[C@@H](C(=O)O)NC(=O)[C@H](Cc2c[nH]c3ccccc23)NC(=O)[C@H](CCCNC(=N)N)NC(=O)[C@@H](Cc2ccccc2)NC(=O)[C@H](Cc2c[nH]cn2)NC1=O | -7.64%
CCCCCCCCNC(C)C(O)c1ccc(SC(C)C)cc1 (centres undefined) | -12.2%
Clc1ccc(C2(c3ccc(-c4cn[nH]c4)cc3)CCNCC2)cc1 | -86.8%
OCCN1CCN(CCCN2c3ccccc3Sc3ccc(Cl)cc32)CC1 | -90.5%
Cc1ccc(S(=O)(=O)C=CC#N)cc1 | -97.7%
C[C@H](Nc1cc(-c2cnn(C)c2)cc(Nc2cnccn2)n1)c1ccc(F)cc1 | -43%
O=C(NOCCO)c1cc(CN2OCCCC2=O)c(F)c(F)c1Nc1ccc(I)cc1F | -75%
Cc1cc(Nc2ccc(NC(=O)c3ccc(Nc4ccnc5ccccc45)cc3)cc2)nc(N)n1 | -93.7%
O=C(c1cn(Cc2cncn2Cc2ccc(Br)cc2)cc1-c1cccc2ccccc12)N1CCOCC1 | -38.5%
CN[C@@H]1C[C@H]2O[C@@](C)([C@@H]1OC)n1c3ccccc3c3c4c(c5c6ccccc6n2c5c31)C(=O)N[C@H]4O | -91.7%
Clc1ccc(CSC(Cn2ccnc2)c2ccc(Cl)cc2Cl)cc1 (centres undefined) | -29%
COc1cc(N2CCC(N)CC2)ccc1Nc1ncc(Cl)c(-c2c[nH]c3ccccc23)n1 | -95.7%
CC(C)[C@H]1c2ccc(F)cc2CC[C@@]1(CCN(C)CCCc1nc2ccccc2[nH]1)OC(=O)C1CC1 | -90.4%
CN[C@H](C(=O)N[C@H](C(=O)N(C)[C@H](/C=C(\C)C(=O)O)C(C)C)C(C)(C)C)C(C)(C)c1ccccc1 | -33.2%
